Structures are written as SMILES. Out of some 340,000 compounds screened, about 1,000 (0.29%) were called active. Rule as the data show it: inconclusive = inhibition above about 27% without an active follow-up result; inactive = below that. Only a sample is shown. Measured potencies and affinities stand elsewhere.

This test in a line: NS1A inhibition, H1N1 influenza, cell based functional assay (AID 504329). The note with it: percent inhibition, at 12.5 µM, stronger effect = higher value.
With `CC(C)c1ccc(NC(=S)Nc2ccc3[nH]c(=O)[nH]c3c2)cc1`, the inhibition is 1.94% (inactive).
The result for `Cc1ccc(S(=O)(=O)N2CCOCC2)cc1NS(=O)(=O)c1ccc(F)c(F)c1` reads -3.51% (inactive); that for `Cc1c(C(=O)Nc2ccccc2)c2cc(O)ccc2n1Cc1ccccc1`, -3.07% (inactive); that for `O=C1CCCN1CCC1CCN(C2CC(=O)N(Cc3ccc(N4CCCC4=O)cc3)C2=O)CC1` (configuration not stated), 18.3% (inactive).
The result for `COc1ccc(OC)c(C(=O)CN2CCN(S(=O)(=O)c3ccc(Br)cc3)CC2)c1` reads 0.97% (inactive); that for `NC(=O)c1nsc(C(=O)N(c2ccc(F)cc2)C(C(=O)NC2CCCC2)c2ccncc2)c1N` (configuration not stated), 7.29% (inactive).
With `CC1CCC2(CC1)C(Nc1cccc(Cl)c1)=NC(=S)N2CC#N` (configuration not stated) the figure was 11.2% (inactive); with `NC(=O)c1c(NC(=O)Cn2nc(C(=O)O)c3ccccc3c2=O)sc2c1CCC2`, 0.19% (inactive); with `CCOC(=O)c1c(NC(=O)CSc2nncn2C)sc(C)c1C`, -1.87% (inactive).
Regarding `COc1ccc(Oc2nc(-c3ccccn3)ncc2OC)cc1`, the inhibition is 7.31% (inactive).
The result for `COc1cnc(-c2ccccn2)nc1Oc1ccccc1` reads 10.4% (inactive); that for `Cc1nc2c(C)cccc2c2c1COC2`, -0.38% (inactive).
The result for `CCOC(=O)c1sc(NC(=O)CSc2nc3c(cc2C#N)CCCCC3)c(C#N)c1C` reads 0.28% (inactive); that for `Cc1c(NC(=O)c2ccc(C(=O)Nc3c(C)n(C)n(-c4ccccc4)c3=O)cc2)c(=O)n(-c2ccccc2)n1C`, 11.8% (inactive); that for `CCCCC[C@H]1CN(C2CCCCC2)C(=O)[C@@H]1CC(=O)NCc1ccccc1`, -4.52% (inactive).
`Cc1ccc2[nH]c3nc(SCC#N)nnc3c2c1`: the inhibition is 3.03% (inactive).
The result for `Cc1ccc2[nH]c3nc(N/N=C/c4cccc(O)c4)nnc3c2c1` reads 5.99% (inactive).
With `Cc1ccc(C)c(N(C)S(=O)(=O)c2ccc3[nH]cc(C(=O)NCCN4CCOCC4)c(=O)c3c2)c1` the figure was 13.2% (inactive); with `CCCCNc1nc(N)ncc1[N+](=O)[O-]`, -2.32% (inactive); with `[O-][N+]1=c2ccc(Nc3ccccc3)cc2=NC12CCCCC2`, 16.6% (inactive).
With `O=[N+]([O-])c1ccc2c(c1N1CCCCC1)=NC1(CCCCC1)[N+]=2[O-]` the figure was -7.13% (inactive).
For `CCCCNc1c([N+](=O)[O-])cc(C(=O)O)cc1[N+](=O)[O-]`, the inhibition is 25.7% (inactive).
For `Cc1noc(C)c1S(=O)(=O)N1CCC(C(=O)O)CC1`, the inhibition was -5.05% (inactive).
With `CC1(C)CC(CCN)(Cc2ccccc2Cl)CCO1` (configuration not stated) the figure was -1.58% (inactive); with `COc1ccccc1N1CCN(C(=O)c2c(-c3c(F)cccc3Cl)noc2C)CC1`, -1.81% (inactive).
With `O=C1c2ccccc2-c2c1cccc2C(=O)N1CCOCC1`, the inhibition is -11.9% (inactive).
With `O=C1C(Cl)=C(N2CCCCC2)C(=O)N1c1ccccc1Cl` the figure was -3.44% (inactive).
For the compound `O=C1c2ccccc2-c2onc3ccc(Oc4ccccc4)c1c23`, the inhibition was 11.9% (inactive).
With `CN1CCN(c2cccc3c2C(=O)c2ccccc2C3=O)CC1` the figure was 4.2% (inactive).
With `O=C1c2ccccc2C(=O)c2cc(N3CCCCC3)ccc21`, the inhibition was -3.43% (inactive).
With `Nc1ccccc1N1CCOCC1` the figure was 0.99% (inactive); with `N#Cc1c(Cl)cccc1N1CCCC1`, -9.33% (inactive).
As for `CCOc1ccc2noc3c2c1C(=O)c1ccccc1-3`, the inhibition is 7.74% (inactive).
The result for `O=C(N1CCCC1)C12CC3CC(CC(C3)C1)C2` reads -8.92% (inactive); that for `CCCOc1ccc(C(=O)OCC(=O)c2c(N)n(C)c(=O)n(C)c2=O)cc1OCC`, -1.83% (inactive); that for `CCN(CC(=O)NC(=O)NCc1ccccc1)CC(=O)Nc1cc(Cl)ccc1C`, -8.38% (inactive).
With `CC(C)Cn1c(N)c(C(=O)COC(=O)c2c(F)cccc2F)c(=O)n(C)c1=O`, the inhibition was -5.45% (inactive).
The result for `Cc1ccc(CCNC(=O)c2ccc(CS(=O)(=O)Cc3ccc(F)cc3)o2)cc1` reads 2.69% (inactive); that for `O=C(NNc1cccc([N+](=O)[O-])c1)/C(=C\c1cccnc1)NC(=O)c1ccccc1`, 9.25% (inactive).
`COc1cc(CN(CC(C)C)S(=O)(=O)c2ccccc2Br)cc(OC)c1`: the inhibition is -4.89% (inactive).
The result for `Cc1ccc(NC(=O)c2cccc(S(=O)(=O)NCc3ccccc3)c2)nc1` reads -4.84% (inactive); that for `CCN(CC(=O)Nc1ccccc1OC)C(=O)CSCc1ccc(C)cc1`, 1.31% (inactive); that for `COc1cc(-c2nc(CN3CCN(CC(C)C)C(=O)[C@@H]3C)c(C)o2)ccc1F`, 8.73% (inactive).
The result for `O=C1c2ccccc2-c2onc3ccc(NCc4ccco4)c1c23` reads 26% (inactive); that for `CC(=O)N(C)c1ccc(N2CCOCC2)c2c1C(=O)c1ccccc1C2=O`, 16.8% (inactive); that for `COc1ccccc1N1CCN(Cc2ccccc2)CC1`, -11.8% (inactive).
The result for `CC(=C1C(=O)c2ccccc2C1=O)N1CCN(Cc2ccccc2)CC1` reads -9.47% (inactive).
`O=C1C=C(N2CCOCC2)c2ccccc2C1=O`: the inhibition was -1.26% (inactive).
Consider `CCNc1ccccc(-c2ccc3ccccc3n2)c1=O`, for which the inhibition was -10% (inactive).
With `O=C(O/N=C/c1ccc(Br)cc1)c1ccc(F)cc1` the figure was 5.19% (inactive); with `CCC(C)N(C(=O)COC(=O)CSc1ccc(C)c(C)c1)C1CCS(=O)(=O)C1` (configuration not stated), -5.16% (inactive); with `COc1ccc2[nH]c(C(=O)NCc3ccccc3)cc2c1`, 15.2% (inactive).
The result for `Clc1ccccc1-c1ccc2ncnc(NCc3cccs3)c2c1` reads 9.25% (inactive).
The result for `Cc1nc(N2CCCCC2)c2ccsc2n1` reads -1.56% (inactive).
As to `Cc1ccc(CN2C(=O)C(=O)c3cc(C)ccc32)cc1`, the inhibition was 3.72% (inactive).
As to `CN1CCN(C(c2ccccn2)c2cc(Cl)c3cccnc3c2O)CC1` (configuration not stated), the inhibition was 14.5% (inactive).
The result for `Oc1c(C(c2ccc(Cl)cc2)N2CCCC2)cc(Cl)c2cccnc12` (configuration not stated) reads -6.42% (inactive); that for `CN1CCN(C(c2ccc(Cl)cc2)c2cc(Cl)c3cccnc3c2O)CC1` (configuration not stated), 2.9% (inactive); that for `CCN1CCN(C(c2ccc(C(F)(F)F)cc2)c2ccc3cccnc3c2O)CC1` (configuration not stated), 16.8% (inactive).
In the case of `CN1CCN(C(c2ccc(F)cc2)c2ccc3cccnc3c2O)CC1` (configuration not stated), the inhibition was 7.02% (inactive).
Regarding `Cc1ccc(C(c2cc(Cl)c3cccnc3c2O)N2CCN(C)CC2)cc1` (configuration not stated), the inhibition is 5.08% (inactive).
The result for `CCCCn1c(N)c(N(CCOC)C(=O)COC(=O)COc2c(C)cccc2C)c(=O)[nH]c1=O` reads -13% (inactive).
The result for `CC(C)(C)c1cc(NC(=O)CSc2nncs2)n(-c2ccccc2)n1` reads 1.18% (inactive).
In the case of `Cc1cc(C(=O)NC(Cc2c[nH]c3ccccc23)C(=O)O)c(C)o1` (configuration not stated), the inhibition was 1.37% (inactive).
For the compound `COc1ccc(S(=O)(=O)Nc2ccc3c(c2)N(C(C)=O)CCC3)cc1OC`, the inhibition is 4.6% (inactive).
As to `O=C(CNS(=O)(=O)c1ccc(F)cc1)N1CCN(c2ccc(F)cc2)CC1`, the inhibition is -9.78% (inactive).
With `COc1ccc(C(=O)c2sc(Nc3ccc(NC(C)=O)cc3)nc2C)cc1`, the inhibition was -2.13% (inactive).
The result for `CN(C)c1ccc(C=C2C=Cc3ccccc32)cc1` reads 11.1% (inactive).
Take `CN(C)c1ccc(/C=C2\CCCCC2=O)cc1`: the inhibition is 12.2% (inactive).
For the compound `COc1cc(C(=O)N=c2sccn2C)c([N+](=O)[O-])cc1OC`, the inhibition was -1.77% (inactive).
The result for `O=C(Cn1nnc(-c2ccccc2)n1)N1CCN(c2ccc(F)cc2)CC1` reads 11.4% (inactive); that for `COCCCNC(=S)NNC(=O)c1csc(C)n1`, -15.3% (inactive).
The result for `COCCCNC(=S)NNC(=O)c1cccnc1` reads -5.08% (inactive); that for `Cc1cccc(NC(=O)NNC(=O)c2ccccn2)c1`, 0.66% (inactive).
The result for `S=C(NCc1ccccn1)Nc1ccc(Cl)c(Cl)c1` reads 1.31% (inactive); that for `COc1ccc(C(=O)NNC(=O)c2ccccn2)cc1`, -9.69% (inactive).
For `CC(C)C(=O)NNC(=O)c1ccccn1`, the inhibition is -2.86% (inactive).
With `COC(=O)c1nc2n(n1)C(c1ccc(OC)c(OC)c1)C(C(=O)OC1CCCCC1)=C(C)N2` (configuration not stated) the figure was 1.19% (inactive).
In the case of `Cc1nnc(NC2CCCCC2)[nH]c1=O`, the inhibition is -4.74% (inactive).
With `COc1ccc(NS(=O)(=O)c2ccc(C(=O)N3CCN(Cc4ccccc4)CC3)cc2)cc1` the figure was 11.9% (inactive).
Turning to `Cc1onc(-c2c(F)cccc2Cl)c1C(=O)c1ccccc1`, the inhibition was 20% (inactive).
Regarding `O=C(NCC(c1ccco1)N1CCc2ccccc2C1)c1cccc([N+](=O)[O-])c1` (configuration not stated), the inhibition is -12.3% (inactive).
Turning to `Cn1c(=O)c2c(nc(NCc3ccccc3)n2C)n(C)c1=O`, the inhibition is 1.83% (inactive).
The result for `COc1ccccc1/C=C1\C(=O)NC(=S)N(c2ccccc2)C1=O` reads -27.6% (inactive).
`O=C(Nc1csnn1)OCc1ccccc1`: the inhibition was -22.9% (inactive).
With `Cc1[nH]c2ccccc2c1/C=N/n1cnnc1` the figure was -3.32% (inactive); with `Cc1[nH]c2ccccc2c1/C=N/O`, -0.17% (inactive).
In the case of `O=C(c1cccc(S(=O)(=O)N2CCOCC2)c1)N(Cc1ccco1)Cc1cccs1`, the inhibition is 4.9% (inactive).
Regarding `Oc1ccccc1C=Nc1cccc2ccccc12`, the inhibition is -4.35% (inactive).
The result for `Oc1ccccc1C=Nc1ccccc1-c1nc2ccccc2[nH]1` reads 41.1% (inactive); that for `Cc1ccc(Nc2cc(C)nc3c(C)cccc23)cc1`, -2.9% (inactive); that for `O=S(=O)(NCc1cc(-c2ccccc2Cl)no1)c1ccc(Cl)cc1`, 0.63% (inactive).
With `COc1ccc(CNc2nc3nc(C)cc(C)n3n2)cc1`, the inhibition is 1.24% (inactive).
With `CSc1ncccc1C(=O)Nc1cccc(S(=O)(=O)N2CCCC2)c1`, the inhibition was -2.85% (inactive).
With `O=C(COC(=O)c1ccccc1O)NNC(=O)c1ccc(Br)cc1`, the inhibition is 7.27% (inactive).
Turning to `O=C(C1CCN(Cc2nc(Cc3cccc(F)c3)no2)CC1)N1CCOCC1`, the inhibition was 7.26% (inactive).
The result for `Cc1ccc(NC(=O)CSc2nn3c(=O)c(C)nnc3s2)cc1Cl` reads 12.2% (inactive); that for `Cc1nnc2sc(SCc3ccc(Cl)cc3)nn2c1=O`, -5.29% (inactive); that for `Cc1cccc(CSc2nn3c(=O)c(C)nnc3s2)c1`, -3.29% (inactive).
With `Cc1nnc2sc(SCC(=O)Nc3ccc(Br)cc3)nn2c1=O` the figure was 24.3% (inactive); with `Cc1nnc2sc(SCc3cccc(Cl)c3)nn2c1=O`, 2.99% (inactive).
With `Cc1nnc2sc(SCC(=O)Nc3nccs3)nn2c1=O` the figure was -3.22% (inactive).

(Values after PubChem BioAssay AID504329 (Southern Research Specialized Biocontainment Screening …, 2011).)
